AHR act – human AHR activation; activation, % at 5 µM; AID 2796; AHR-responsive luciferase reporter cells, luminescence; 2.5% of 320,000 active; in the data active = activation above about 47%;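 note: 0% = vehicle wells and 100% = reference agonist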
VLA-4 inh – inhibition in a human VLA-4 binding assay | 0.2% of 330,000 active | P13612 | VLA-4 expressing cells, ligand binding flow cytometry | inhibition, % (about 7 µM as worked out from the volumes in the protocol); in the data active = inhibition above about 50%
A1 inh – inhibitors of the anti-apoptotic protein A1, read as caspase activation | MEF A1-2A-BIM cells, Caspase-Glo 3/7 luminescence, 3 h; percent of clofoctol response, vehicle zero | caspase activation, % (concentration not given with the values) | 0.066% of 330,000 active;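 active = over half of replicate activation scores above 10%, or exactly half above 10 with the replicate mean above 10; inconclusive = replicate mean below 10 yet half the replicates above 10; inactive = over half of replicates below 10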
Mot1-301 SUMO – SUMOylation pathway inhibition by Mot1-301 growth rescue. growth rescue, % at 18.8 µM. S. cerevisiae Mot1-301 growth rescue, ATP luminescence, 38.5C; percent above DMSO median, 100 means doubled. 1% of 320,000 active. AID 2716;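 active = every valid replicate shows activation above 250% relative to neutral control wells; inactive = the rest, any valid replicate at or below 250%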;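 note: OY570 slx delta 5 strain wells were the positive control but not used for scaling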
Efflux pump inh – antifungal efflux pump inhibition, Nile Red retention; S. cerevisiae Candida pump triplex; inhibition, % at 10 µM; 0.44% of 330,000 active; AID 485275;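 active = plate passing quality check with inhibition over a set limit, or well fluorescence over plate mean plus 4 SD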;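 note: Nile Red retained in pooled yeast measured as flow cytometry median fluorescence; 0% = buffer negative control and 100% = Enniatin B positive control; higher means more Nile Red kept so more efflux inhibition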
ALR inh – inhibitors of human sulfhydryl oxidase ALR; 3.8% of 290,000 active; inhibition, % (test concentration not listed); AID 485317; purified ALR, DTT oxidation, H2O2 HRP-luminol luminescence;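 active = mean replicate inhibition above about 79%, with every replicate also reaching it, limit read from the data; inconclusive = only one of the two criteria met; inactive = mean below limit and not every replicate reaching it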
Starred values were filed as active, the others as inactive; ? = inconclusive; / = no result given. Only some compounds are listed: those with a hit (about 7.2% of all), similar ones and a draw of the others.

SMILES	AHR act	VLA-4 inh	A1 inh	Mot1-301 SUMO	Efflux pump inh	ALR inh
COc1ccccc1NC(=O)C(=O)NCCC1CCCCN1S(=O)(=O)c1cccs1 (stereo not given)	27	-6	-1	-9	0	-13
COc1cc(/C=C/C(=O)OCC(=O)N2CC(=O)Nc3ccccc32)ccc1O	3	15	0	-33	0	96*
CCN(Cc1ccncc1)C(=O)c1cc(Br)cc(Br)c1O	2	35	0	-5	0	94*
O=c1/c(=C\c2ccc(F)cc2)sc2n1CCCN=2	-2	15	-4	9	0	49
Cc1ccc2nccc(C(=O)N3CCCC(Nc4ccc(C)c(C)c4)C3)c2c1 (stereo not given)	32	-108	0	5	0	99*
O=C(O)CCC1c2cc3c4cc2OC2Oc5cc6c(cc51)C(CCC(=O)O)c1cc5c7cc1OC(O6)c1cc6cc(c1)Oc1cc(cc(C(=O)O)c1)Oc1cc8cc(c1)C(Oc1cc(c(cc1C5CCC(=O)O)C3CCC(=O)O)OC(O4)c1cc(cc(c1)Oc1cc(cc(C(=O)O)c1)O8)Oc1cc(cc(C(=O)O)c1)Oc1cc(cc2c1)Oc1cc(cc(C(=O)O)c1)O6)O7 (stereo not given)	4	-4	0	108	0	98*
Cc1c(C(=O)Nc2nc3ccccc3[nH]2)cccc1[N+](=O)[O-]	60*	-6	-3	4	0	4
O=C(NCCc1nnc2ccc(NCC3CCCO3)nn12)c1ccccc1 (stereo not given)	2	-4	1	12	0	-5
NC(=O)c1ccc(NC(=O)COC(=O)/C=C/c2cn(-c3ccccc3)nc2-c2cccnc2)cc1	6	7	0	-4	4	2
O=C1c2ccccc2C(=O)N1CCc1nc(-c2cccnc2)no1	-2	-8	-1	-13	0	0
O=C(NCc1cccnc1)c1c(O)c2cccc3c2n(c1=O)CCC3	77*	-4	2	-6	0	/
COc1cc(OC)c(NC(C)C(=O)NCc2ccccc2)cc1Cl (stereo not given)	1	5	0	-3	0	94*
Cc1ccccc1S(=O)(=O)Cc1ccc(C(=O)N(C)C2CCCCC2)o1	1	4	0	54	0	-1
S=C(NC1CCCCC1)N1CCN(C/C=C/c2ccccc2)CC1	0	6	-1	122	0	/
COc1cccc(NC(=S)N2CCN(S(=O)(=O)c3ccccc3)CC2)c1	/	-8	-1	0	0	-16
Oc1ccc(N2CCN(Cc3ccc(OCCCN4CCCCC4)cc3)CC2)cc1	-3	18	0	-9	0	99*
C=CCSc1nnc(NC(=O)c2c(CC)noc2C)s1	1	19	0	-4	0	5
COc1cccc(-c2nnc(-c3ccco3)o2)c1	51*	7	0	144	1	/
COc1ccc(CNC(=O)C2CSC(c3ccc(OC)cc3)N2C(C)=O)cc1 (stereo not given)	3	-9	0	-4	0	85*
CC(=O)Nc1ccc(N(C(=O)c2ccco2)C(C(=O)NC2CCCC2)c2ccc(N(C)C)cc2)cc1 (stereo not given)	2	0	0	13	0	14
Oc1ccc(-c2nc3ncccn3c2Nc2ccc3c(c2)OCCO3)cc1	3	-2	1	-3	0	93*
CCN(CC)CCn1c2c(c(SCC(=O)Nc3ccc(C)c(F)c3)nc1=O)CCC2	-1	-46	0	-4	0	-404
C=CCn1cccc(C(=O)Nc2cc(OC)ccc2OC)c1=O	60*	13	-2	16	0	0
CCC(C)(C)NC(=O)CN(C(=O)CCC(=O)Nc1ccccn1)c1ccc(F)c(Cl)c1	3	1	-1	-5	0	-4
Cc1ccc(NC(=S)N2CCN(c3ccccn3)CC2)c(C)c1	-1	7	-1	325*	0	11
SMILES	AHR act	VLA-4 inh	A1 inh	Mot1-301 SUMO	Efflux pump inh	ALR inh
CC1Oc2ccccc2C=C1C1/C(=C(/O)c2ccccc2)C(=O)C(=O)N1CCCN(C)C (stereo not given)	1	8	0	286*	0	-7
O=C(CCSc1ccccc1)N1CCOCC1	16	2	1	-6	0	4
COC(=O)/C(=C\c1ccc2c(c1)c1ccccc1n2C)NC(=O)c1ccccc1	76*	-12	2	-2	0	-1
C(=N\NC1=Nc2cccc3cccc1c23)/c1ccccc1	28	-36	-2	27	0	-1
CC(Oc1cc2oc(=O)c3c(c2cc1Cl)CCC3)C(=O)NCCCN1CCCC1=O (stereo not given)	1	15	0	7	0	-7
O=C1NC(=NCc2ccccc2)S/C1=C/c1ccc(O)cc1	2	0	0	1	0	94*
